A selection: hits, their analogues and other compounds. The true share with any hit is near 4.2%.
ssDAF12 agonist – S. stercoralis DAF-12 activation, primary screen; HEK293 ssDAF-12/GRIP1 lit1-tk-luc reporter, luminescence; % of 3 µM dafachronic acid response; activation, % at 6.8 µM; 370,000 compounds, 1% hits; AID 652126;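 active = activation above the mean over all tested compounds plus 3 SD, cut at about 0.9% in these data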;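 also: 0% = DMSO-only wells and 100% = 3 µM delta7-dafachronic acid wells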
hcDAF-12 act – activates DAF-12 receptor from parasite H. contortus | HEK293 hcDAF-12 lit1-tk-luc reporter, luminescence; 0% DMSO, 100% Δ7-dafachronic acid | activation, % at 6.8 µM | 370,000 compounds, 1.4% hits;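 active = activation above the mean of all tested compounds plus 3 SD, cut at about 5.5% in these data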;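 also: 100% = response to 3 µM Δ7-dafachronic acid high control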
hgDAF12 agonist – hgDAF-12 agonism, primary luciferase screen | AID 687014 | HEK293 GAL4-hgDAF12 UAS-luciferase reporter, agonist luminescence; normalized to butyrate control | 370,000 compounds, 1.8% hits | activation, % at 6.8 µM;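 active = activation above a cutoff set at the mean of all screened compounds plus 3 SD, cut at about 10% in these data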;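 also: 0% = DMSO wells and 100% = sodium butyrate wells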
esBAF inh – inhibitors of esBAF chromatin remodeling in mouse ES cells. Bmi1-luciferase knock-in reporter, 24 h; 100% = twice the neutral-well signal. reporter increase, % at 12.5 µM. 350,000 compounds, 2% hits; in the data active = activation above about 40%;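 also: 0% = median of the plate's neutral control wells and 100% = double that signal; a rise in the Bmi1 reporter signal indicates esBAF inhibition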
Wnt act – activators of Wnt/beta-catenin signaling; 300,000 compounds, 1.2% hits; Wnt/beta-catenin reporter cell assay, activator, plate reader; activation, % at 9.35 µM; in the data active = activation above about 30%, passing the limit was not always enough;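 also: 0% = neutral control wells and 100% = positive control wells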
DAX1 inh – blocks DAX1 repression of SF-1 activated StAR promoter | HEK293T StAR-luciferase reporter, SF-1/DAX-1 repression relief | inhibition, % at 6.8 µM | 370,000 compounds, 1.1% hits;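 active = inhibition above the mean over all tested compounds plus 3 SD, cut at about 3.6% in these data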;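 also: 0% = DAX-1 cells with DMSO and 100% = cells lacking DAX-1 with DMSO; higher inhibition means more luminescence from relief of DAX-1 repression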
The depositor's hits bear a star; ? = inconclusive; . = not tested or not shown.

SMILES	ssDAF12 agonist	hcDAF-12 act	hgDAF12 agonist	esBAF inh	Wnt act	DAX1 inh
COc1cccc(NC(=O)c2ccc(OC(F)(F)F)cc2)c1	0	3	11*	72*	37*	1
C[C@@H]1CN([C@H](C)CO)C(=O)c2cccc(NC(=O)Nc3ccc4c(c3)OCO4)c2O[C@@H]1CN(C)Cc1ccc(C(=O)Nc2ccccc2N)cc1	.	.	.	-24	.	.
C/C(=N/Nc1ccccc1[N+](=O)[O-])c1ccc([N+](=O)[O-])cc1	0	6.4*	1	-2	-2	0
CN1CCN(C(=O)C[C@H]2C[C@H]3c4cc(NC(=O)NC5CCCC5)ccc4O[C@H]3[C@H](CO)O2)CC1	.	.	.	-1	.	.
O=C(C1CC1)N1CC[C@@H]2[C@H]1c1cc(Br)ccc1N[C@@H]2CO	.	.	.	47*	.	.
Cc1ccc(NC(=O)CNCc2cccs2)cc1Br	-1	-2	5	?	0	1
Cc1c(C)[n+](=O)c2c(n1[O-])C(Br)CCC2Br (configuration not stated)	-1	0	0	.	1	0
O=C(Nc1cccnc1Cl)c1cc2c(s1)-c1ccccc1OC2	-1	1	5	46*	0	0
O=C(Cc1ccccc1)Nc1nnc(-c2cccs2)s1	-1	0	5	52*	27	0
N#Cc1ccccc1OCC(=O)Nc1ccc2c(c1)OCCCO2	-1	-1	8	74*	11	1
CCOC(=O)CN1C(=O)S/C(=C/c2ccc(C)o2)C1=O	-1	-2	4	12	0	1
COc1ccc(OCc2cc(C(=O)N3CCN(CC(=O)N(C)C)CC3)no2)c(Cl)c1	-1	0	-1	8	-1	0
Cc1ccc(C(=O)Nc2ccccc2OC(F)F)cc1	-1	0	11*	9	.	-1
COc1ccc(/C=C/C(=O)c2ccncc2)c2ccccc12	-2	-1	-5	.	7	-2
CN1CCN(C(=O)C[C@H]2C[C@@H]3c4cc(NC(=O)C5CCOCC5)ccc4O[C@@H]3[C@H](CO)O2)CC1	.	.	.	3	.	.
CSc1nnc(-c2ccc(Cl)cc2Cl)o1	-1	0	3	51*	.	0
COc1ccc(C)cc1-n1nnnc1SCc1nc2ccccc2s1	1.2*	5.9*	6	57*	24	1
Cc1ccc(S(=O)(=O)Nc2ccc3c(c2)C(=O)N([C@@H](C)CO)C[C@H](C)[C@@H](CN(C)Cc2ccc4c(c2)OCO4)OCCCC[C@H](C)O3)cc1	.	.	.	-2	.	.
CCc1ccc(N(C(=O)c2ccco2)C(C(=O)NC2CCCC2)c2ccco2)cc1 (configuration not stated)	-1	-1	-2	50*	.	1
CC1CCC(NC(=O)CCC(=O)N2CC(C)Oc3ccccc32)CC1 (configuration not stated)	-1	1	7	55*	11	0
NC(=O)N/N=C/c1ccccc1OC(=O)c1cc2ccccc2oc1=O	-1	1	4	31	9	2
COc1cc(/C=N/NC(=O)c2cccs2)ccc1O	-2	0	0	9	4	1
COC(=O)C[C@H]1C[C@H]2c3cc(NS(=O)(=O)c4ccccc4)ccc3O[C@H]2[C@@H](CO)O1	.	.	.	7	.	.
COc1cc(-c2cnc3c(NC=O)cc(-c4ccccc4)cn23)cc(OC)c1OC	-2	-3	-3	-11	-3	4.2*
O=C1N=C(N2CCCCC2)S/C1=C\c1ccc(Cl)cc1	-1	0	1	29	2	0
SMILES	ssDAF12 agonist	hcDAF-12 act	hgDAF12 agonist	esBAF inh	Wnt act	DAX1 inh
Cc1cccc(S(=O)(=O)N2CC[C@@H]3[C@H]2c2cc(C#Cc4cccc(F)c4)ccc2N[C@@H]3CO)c1	.	.	.	0	.	.
Cn1c2ccccc2c(=O)c2c(=O)n(-c3ccc(F)cc3)c(-c3cccs3)nc21	-1	-2	-3	.	51*	0
O=C(O)c1cccc(NC(=O)c2ccc3c(c2)C(=O)N(c2cccc([N+](=O)[O-])c2)C3=O)c1	0	4	3	1	11	0
C[C@H](CO)N1C[C@H](C)[C@H](CN(C)S(C)(=O)=O)Oc2ccc(NC(=O)Nc3ccc4c(c3)OCO4)cc2C1=O	.	.	.	3	.	.
Cc1ccc(OCC(=O)c2c[nH]c3ccccc23)c([N+](=O)[O-])n1	1	6.3*	4	.	4	2
COc1ccc(NC(=O)c2cc3ccccc3o2)cc1OC	-1	0	5	?	8	1
O=C(C[C@@H]1CC[C@H]2[C@@H](COC[C@H](O)CN2S(=O)(=O)c2ccc(F)cc2)O1)NCC1CCCCC1	.	.	.	2	.	.
CN(C)c1ccc(/C=C(\C#N)c2ccccn2)cc1	-1	1	0	.	.	2
O=C(CS(=O)(=O)Cc1ccccc1)Nc1nc2ccccc2s1	-1	2	-1	2	.	1
Fc1cccc(CSc2nc3ccncc3[nH]2)c1	-1	2	4	29	18	4.4*
O=C(COC(=O)c1ccc(O)cc1O)Nc1ccc2c(c1)OCCO2	0	1	5	83*	-3	3
Fc1ccc(-c2ccc(Nc3cccc(F)c3)nn2)cc1	-1	0	6	52*	6	1
CCCC(=O)OCC(=O)Nc1ccc(N=Nc2ccccc2)cc1	0	5.7*	11*	.	51*	3
Cc1ccc(SCc2ccc(C(=O)Nc3nccs3)o2)cc1	0	0	7	.	7	2
CS(=O)(=O)Nc1ccc2c(c1)[C@@H]1C[C@@H](CC(=O)NC3CCCC3)O[C@H](CO)[C@@H]1O2	.	.	.	-5	.	.
C[C@@H]1CCCCO[C@H](CN(C)C(=O)Nc2ccc3c(c2)OCO3)[C@@H](C)CN([C@@H](C)CO)C(=O)c2cc(NS(C)(=O)=O)ccc2O1	.	.	.	3	.	.
COc1ccc(-n2nc([N+](=O)[O-])c(=NCc3ccco3)n2O)cc1	0	-1	5	-1	43*	2
Cc1ccc(NC(=O)c2cnn(-c3ccccc3)c2C)c(C)c1	0	2	7	40	45*	1
COc1ccc(N=Nc2[nH]c3ccc(C)cc3c2O)cc1	0	4	2	.	.	0
O=C(Nc1nccs1)c1ccc(Br)s1	0	5.8*	10	?	20	3

High-throughput results (PubChem)
